Data taken from the supplement of paper PMC10646978.
± gives the standard deviation.

Assays:
Conditions in all cases: modulator concentration 10 µM
[1] = test system: RAW-Dual (murine macrophage reporter line); test: NF-kB reporter (SEAP) activity fold change vs agonist alone; higher = enhanced NF-kB activity
In short: (§1)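 Compound reached 10 μM final in each well by pin transfer, onto RAW-Dual murine macrophage reporter cells seeded at 50 000 per well in 384-well plates. After 1 hour at 37 °C, the cells were stimulated overnight with a PRR agonist. SEAP in the supernatant was read with QUANTI-Blue at 620 nm absorbance for NF-κB, and Lucia luciferase was read with QUANTI-Luc luminescence for IRF. Each signal was turned into fold change against the mean agonist-only control on the same plate, and two replicate plates were averaged with propagated errors.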

[2] = test system: RAW-Dual (murine macrophage reporter line); test: IRF reporter (Lucia luciferase) activity fold change vs agonist alone; higher = enhanced IRF activity
In short: as §1

[3] = test system: RAW-Dual (murine macrophage reporter line); test: viability score (confluency relative to resting cells, overnight) (fraction); higher = more viable, active = viable (0.7 or more)
In short: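 RAW-Dual macrophages in 384-well plates were treated overnight with compound at 10 μM final. IncuCyte imaging recorded confluency, and IncuCyte software built two confluency masks across every imaged well. The viability score expresses confluency relative to resting cells and was judged against a cutoff, which a compound met only if both masks exceeded 70% of resting cells.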

[4] = agonist: CpG ODN 1826 0.5 ug/mL

Structure (SMILES)	NF-kB reporter [1, 4]	NF-kB reporter ([1]; agonist: LPS 0.1 ug/mL)	NF-kB reporter ([1]; agonist: MPLA […])	IRF reporter ([2]; agonist: 3'3'-cGAMP 10 ug/mL)	IRF reporter ([2]; agonist: LPS 0.1 ug/mL)	IRF reporter ([2]; agonist: MPLA […])	viability score [3]
Cc1cc(=O)[nH]c(-n2nc(C)c(CCC(=O)N3CCN(C)CC3)c2C)n1	1.16 ± 0.092	1.13 ± 0.089	0.977 ± 0.028	1.01 ± 0.084	1.05 ± 0.12	0.931 ± 0.095	0.994 (active)
COc1ccc(CNCc2cccc(C(F)(F)F)c2)cc1	0.749 ± 0.083	1.04 ± 0.087	1.02 ± 0.045	1.12 ± 0.14	0.966 ± 0.071	1.37 ± 0.21	0.27 (inactive)
C[C@H](Oc1ccc(S(C)(=O)=O)cc1C(=O)N1CCN(c2ncc(C(F)(F)F)cc2F)CC1)C(F)(F)F	0.902 ± 0.073	0.807 ± 0.11	0.936 ± 0.056	0.821 ± 0.074	1.03 ± 0.038	0.706 ± 0.15	1 (active)
Cc1ccc(-n2c(C)cc(C=NNC(=O)CN3CCOCC3)c2C)c(C)c1	0.928 ± 0.084	1.11 ± 0.1	1.09 ± 0.097	0.822 ± 0.024	1.09 ± 0.19	1.07 ± 0.082	1 (active)
Cc1c(N=Cc2cc([N+](=O)[O-])ccc2O)c(=O)n(-c2ccccc2)n1C	0.911 ± 0.055	0.995 ± 0.061	0.907 ± 0.089	0.917 ± 0.03	1.34 ± 0.15	1.18 ± 0.2	0.999 (active)
NC(=O)CC[C@H](N)C(=O)O	0.931 ± 0.076	0.998 ± 0.096	0.982 ± 0.023	0.949 ± 0.082	0.998 ± 0.039	1.04 ± 0.11	1.01 (active)
CNC(=O)c1cc(Oc2ccc(NC(=O)Nc3ccc(Cl)c(C(F)(F)F)c3)c(F)c2)ccn1.O	0.151 ± 0.012	0.0887 ± 0.0079	0.42 ± 0.035	0.0171 ± 0.0034	0.0276 ± 0.0016	0.0325 ± 0.0049	0.448 (inactive)
CC1CCN(c2nccnc2Oc2ccc(C(=O)N3CCN(c4ccc(F)cc4)CC3)cc2)CC1	0.803 ± 0.071	1.1 ± 0.062	0.709 ± 0.047	0.684 ± 0.032	1.26 ± 0.18	1.11 ± 0.07	0.964 (active)
CSCCC(NC(C)=O)C(=O)NC1CCN(c2nc(C)nc3c2CCCC3)CC1 (centres undefined)	0.836 ± 0.061	1.06 ± 0.086	0.896 ± 0.048	0.957 ± 0.073	1.29 ± 0.18	1.17 ± 0.16	0.999 (active)
Clc1ccc(Nc2nc(Nc3ccc(Cl)cc3)nc(N3CCOCC3)n2)cc1	0.794 ± 0.072	0.902 ± 0.068	1.1 ± 0.15	0.805 ± 0.12	1.26 ± 0.23	1.37 ± 0.45	1.03 (active)
Cl.Cl.Fc1ccc(C(c2ccc(F)cc2)N2CCN(C/C=C/c3ccccc3)CC2)cc1	1.06 ± 0.087	0.97 ± 0.1	1.42 ± 0.3	1.06 ± 0.068	1.11 ± 0.082	1.26 ± 0.14	0.999 (active)
O=C(Nc1cc2c(cc1Cl)OCCO2)c1cc(Cl)ccc1O	0.882 ± 0.068	0.902 ± 0.077	0.969 ± 0.092	1.08 ± 0.034	1.26 ± 0.16	1.45 ± 0.23	1.01 (active)
Cc1ccc(-c2nn(-c3ccccc3)cc2C=C(C#N)C(N)=O)o1	1.04 ± 0.26	0.991 ± 0.081	1 ± 0.081	1.01 ± 0.041	1.22 ± 0.2	1.12 ± 0.11	0.966 (active)
COc1c2occc2cc2ccc(=O)oc12	1.44 ± 0.21	1.21 ± 0.11	0.907 ± 0.051	0.91 ± 0.029	1.3 ± 0.15	1.04 ± 0.08	0.989 (active)
CCSc1nnc(NC(=O)C2CC3CCC2C3)s1 (centres undefined)	0.941 ± 0.058	0.969 ± 0.06	0.884 ± 0.06	1.29 ± 0.098	1.4 ± 0.092	1.09 ± 0.1	0.94 (active)
CCOC(=O)Nc1ccc(NCc2ccc(F)cc2)nc1N.O=C(O)/C=C/C(=O)O	1.21 ± 0.16	1.3 ± 0.34	0.885 ± 0.05	0.678 ± 0.043	1.3 ± 0.23	1.12 ± 0.09	0.977 (active)
CCn1nccc1C(=O)N1CCN(S(C)(=O)=O)CC1	1.02 ± 0.066	0.929 ± 0.092	0.991 ± 0.028	1.01 ± 0.069	0.994 ± 0.061	0.847 ± 0.13	1 (active)
Cn1ncc(Cl)c1-c1cc(C(=O)N[C@H](CN)Cc2cccc(F)c2)sc1Cl	0.833 ± 0.2	1.54 ± 0.11	1.64 ± 0.17	0.69 ± 0.026	1.55 ± 0.21	1.79 ± 0.33	0.647 (inactive)
CN(C)CCCN1c2ccccc2Sc2ccc(Cl)cc21 [Prestw-64]	0.227 ± 0.066	1.1 ± 0.059	1.94 ± 0.12	0.71 ± 0.037	2.26 ± 0.33	2.24 ± 0.35	0.634 (inactive)
CC(=O)NC(NC(C)=O)c1cccc([N+](=O)[O-])c1	1.15 ± 0.12	1 ± 0.13	0.998 ± 0.039	0.968 ± 0.043	0.99 ± 0.085	1.05 ± 0.12	0.995 (active)
CC=CCn1c(=O)c2c(nc3n2CC(C(C)(C)C)=NN3)n(C)c1=O	1.02 ± 0.092	1.09 ± 0.1	1.08 ± 0.11	1 ± 0.026	1.28 ± 0.2	0.943 ± 0.099	0.96 (active)
CS(=O)(=O)Nc1cccc(F)c1	1.12 ± 0.088	1.08 ± 0.074	1.03 ± 0.061	1 ± 0.17	1.07 ± 0.14	1.07 ± 0.22	1 (active)
COc1ccc(C2=CC(=Cc3cccc(OC)c3OC)C(=O)O2)c(OC)c1	1.21 ± 0.3	1.06 ± 0.1	1.07 ± 0.086	1.04 ± 0.028	1.27 ± 0.18	1.16 ± 0.14	1 (active)
CC(N)C12CC3CC(CC(C3)C1)C2.Cl (centres undefined)	0.598 ± 0.14	1.07 ± 0.12	1.04 ± 0.068	0.919 ± 0.033	0.899 ± 0.1	0.966 ± 0.27	0.543 (inactive)
NC(=O)c1ncn([C@@H]2O[C@H](CO)[C@@H](O)[C@H]2O)n1	0.766 ± 0.17	1.07 ± 0.14	0.86 ± 0.084	1.16 ± 0.05	1.66 ± 0.22	1.77 ± 0.18	0.986 (active)
Oc1cc(O)c2c(c1)OC(c1ccc(O)c(O)c1)C(O)C2 (centres undefined)	0.936 ± 0.098	0.859 ± 0.087	1.05 ± 0.1	0.891 ± 0.028	1.13 ± 0.17	1.29 ± 0.32	1.06 (active)
CC(=O)N1CC(C(=O)Nc2ccc(Br)c(C)c2)C1	1.05 ± 0.071	0.996 ± 0.082	0.973 ± 0.053	0.988 ± 0.035	1.03 ± 0.048	0.909 ± 0.089	0.997 (active)
